Where “and” joins values, the source holds several entries; their conditions need not be identical. Identical values can stand only once. This is part of a sample that, as a whole, favours compounds with a hit. Of some 83,000 tested, about 20% had one in any assay.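 Assay: single dose, 48 h. Readout: percent growth (0 = no net growth; negative = cell death). Active: <10.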 Unmarked numbers belong to inactive results. Calls of active or inactive are those of the source.
Test system: MDA-MB-468 breast
Test: NCI-60 one-dose screen, 48 h (100 = growth as untreated, 0 = no growth, -100 = all killed)
Conditions: 10 µM unless noted

SMILES	growth
NC(=O)c1ccc[n+](Cc2ccccc2)c1	98.4%
C=C(C)[C@@H]1CC[C@]2(C(=O)N3CCNCC3)CC[C@]3(C)[C@H](CC[C@@H]4[C@@](C)(CCC(=O)N5CCNCC5)[C@H](C(=C)C)CC[C@]43C)[C@@H]12	49.5%
COc1cccc(C=Nc2cc(C(C)C)c(O)cc2C)c1O	95%
Cc1nc(C)c(C)nc1C	106%
COc1cc2oc(-c3cccc(C(=O)Nc4ccc5c(c4)OCO5)c3)cc(=O)c2c(O)c1OC	54.6%
O=C1c2ccccc2C(=O)c2c1oc1ccc3ccccc3c21	-10.4% (active)
CCCN1CCN(c2ccc3nc(-c4ccc5nc(-c6cc(OC)c(OC)c(OC)c6)[nH]c5c4)[nH]c3c2)CC1	47.1%
O=C(Oc1ccc(Cl)cc1[N+](=O)[O-])Oc1ccc(Cl)cc1[N+](=O)[O-]	114%
COC(=O)c1c2c(c(C)[n+]([O-])c1C)C(=O)C=C(NCc1ccc(Cl)cc1)C2=O	-67% (active)
COc1ccc(-c2ccc3ncc4c(c3c2)n(-c2ccc(N3CCNCC3)c(C(F)(F)F)c2)c(=O)n4C)cn1	-87% (active)
Cc1ccncc1C(=O)O	101%
O=C1NC(=O)C(=Cc2cn(Cc3cn(Cc4ccc(Cl)cc4Cl)nn3)c3ccccc23)C(=O)N1	2.08% (active)
COC1OC2COC(c3ccccc3)OC2C(=O)C1NC(=O)c1ccccc1 (stereo unspecified)	113%
Cc1nc([P+](c2ccccc2)(c2ccccc2)c2ccccc2)c(N2CCCCC2)o1	0.108% (active)
Nc1ccc(S(=O)(=O)O)c2cc(S(=O)(=O)O)cc(O)c12	106%
COc1ccc(Nc2[nH]n3c(=O)cc(-c4ccccc4)nc3c2C(=O)Nc2ccc(C)cc2)c(OC)c1	58.6%
O=[N+]([O-])c1ccc(NC2CCCCC2)nc1	110% and 99.8%
CNC1=C(Br)C(=O)c2c(C(=O)OC)c(C)nc(C)c2C1=O	27.4%
Cc1cc(N2CCCCC2)nc(N(CCCNc2ccnc3cc(Cl)ccc23)Cc2ccco2)n1	6.73% (active)
CCOC(=O)c1ccc2c(c1)nc(-c1ccc(Cl)cc1)n2-c1cc(C(C)(C)C)[nH]n1	18.7%
COC(=O)c1cc(-c2ccc(S(C)(=O)=O)cc2)[nH]c1N/N=C/c1c(Cl)cccc1Cl	15.7%
COc1ccc(-c2cc(-c3ccc(Nc4ccnc5cc(Cl)ccc45)cc3)nc(N3CCOCC3)n2)cc1	42.1%
O=[P@@]1(c2ccccc2)O[C@H](COCc2ccccc2)[C@@H](OCc2ccccc2)[C@H](OCc2ccccc2)[C@H]1NCc1ccccc1	14%
Oc1ccc(CCC2CCCC(CCc3ccc(OCCF)cc3)N2)cc1 (stereo unspecified)	110%
Cc1cc(NC(=O)c2cnc(N3CCN(CCOCCOCCOCCOCCC(=O)N[C@H](C(=O)N4C[C@H](O)C[C@H]4C(=O)N[C@@H](C)c4ccc(-c5scnc5C)cc4)C(C)(C)C)CC3)cn2)c2ncccc2c1	-57.9% (active)
COc1cc2cc(c1Cl)N(C)C(=O)C[C@H](OC(=O)[C@H](C)N(C)C(=O)CCS)C[C@]1(C)O[C@H]1[C@H](C)[C@@H]1C[C@@](O)(NC(=O)O1)[C@H](OC)/C=C/C=C(\C)C2	42%

SMILES	growth
Nc1ncnc2c1c(C(F)(F)F)cn2[C@@H]1O[C@H](CO)[C@@H](O)[C@H]1O	-41.1% (active)
COc1cc(C(=O)NNC(=O)c2ccc(NC(=O)CCl)cc2)cc(OC)c1OC	70.3%
COC1=CC(c2ccc[nH]2)=N/C1=C\c1[nH]c(C)c(C(=O)CCC(=O)Oc2ccc3c(c2)CCC2C3CC[C@]3(C)C(=O)CC[C@@H]23)c1C (stereo partly specified)	76.3%
Clc1ccc2c(c1)C(N1CCNCC1)=Nc1ccccc1O2	-48.3% (active)
Nc1ccc(S(=O)(=O)Nc2ncccn2)cc1	109%
CCN(CC)CCC(CNc1c2ccc([N+](=O)[O-])cc2nc2cc(OC)c(OC)cc12)c1ccccc1 (stereo unspecified)	-58% (active) and -86.9% (active)
C=C1CC[C@@H]2[C@](C)(COC(C)=O)[C@H](OC(C)=O)CC[C@@]2(C)[C@@H]1CC(Nc1ccc(S(=O)(=O)Nc2cc(C)on2)cc1)C1=CCOC1=O (stereo partly specified)	3.23% (active)
Cc1cc(-c2ccc(NS(=O)(=O)c3ccccc3)c(C)c2)ccc1NS(=O)(=O)c1ccccc1	80.4% and 101%
O=C(/C=C/Nc1ccc(S(=O)(=O)O)cc1)c1ccc(F)cc1	95.8%
Cc1cc(N2CCC(N3CCCC3)CC2)nc(/N=C(\N)Nc2ccc(Cl)c(Cl)c2)n1	-81.4% (active)
COc1ccc(/C=C/c2cccc[n+]2C)cc1	73.8%
CCN1CCN(C(=O)[C@]23CC[C@@H](C)[C@H](C)[C@@H]2C2=CC[C@@H]4[C@@]5(C)C/C(=C/c6ccncc6)C(=O)C(C)(C)[C@@H]5CC[C@@]4(C)[C@]2(C)CC3)CC1	-1.64% (active)
CN(C)CCn1c2ccc(N)cc2c2nc3ccccc3nc21	23.7%
Cc1ccc(-c2nnc(COc3ccc(-c4nnc(N)s4)cc3)o2)cc1	72.7%
NC(=O)c1c(NC(=O)c2ccccc2C(F)(F)F)sc2c1CCC(=O)C2	14.9%
Cc1ccc2nc(C[n+]3ccc4ccccc4c3)ccc2c1	-3.95% (active)
COc1ccc(/C=C2\C=C(c3ccccc3)N(CCc3ccccc3)C2=O)cc1OC	44%
CN(C)CCC(O)(Cc1ccccc1)c1ccccc1 (stereo unspecified)	110%
Cn1c(-c2ccc(Br)cc2)c(O)c(=O)c2c(F)cccc21	39.7%
Cc1c2c(c(C)c3c1oc1cc(O)ccc13)C(=O)N(CCN1CCCCC1)C2=O	100%
O=C1[C@H]2Cc3c([nH]c4ccccc34)[C@H](c3ccc(Br)cc3)N2C(=O)CN1C1CCN(CC2CCCCC2)CC1	80.1%
CCc1nc2cc(F)c(/C=C/C(=O)NO)cc2c(=O)n1CCc1ccccc1	4.28% (active)
CC(=O)O[C@H]1C(=O)[C@@]2(C)C([C@H](OC(=O)c3ccccc3)[C@]3(O)C[C@H](OC(=O)[C@H](O)[C@@H](NC(=O)c4ccccc4)c4ccccc4)C(C)=C1C3(C)C)[C@]1(OC(C)=O)CO[C@@H]1C[C@@H]2O (stereo partly specified)	-11.7% (active)
CCc1nc(C)cn1C(=O)OCc1nc2nc(Cl)nc(N3CCOCC3)c2[nH]1	-54.6% (active)
CC(=O)Nc1nc(C)c(C(=O)NNC(=O)Nc2ccccc2)s1	61.4%
COc1ccc(-c2c[nH]c(C(=O)O)c2-c2cc(OC)c3c(c2OC)OCO3)cc1	103%

SMILES	growth
C#Cc1cccc(Nc2ncnc3ccc(-c4cncc(NS(C)(=O)=O)c4)cc23)c1	-40.3% (active)
COc1cc(C=Nc2oc(-c3ccccc3)c(-c3ccccc3)c2C#N)cc(CN2CCCCC2)c1O	95.6%
Cc1ccc(C(=O)N/N=C/c2ccc3c(c2)OCO3)cc1	101%
Clc1ccc(-c2nnc(COc3ccccc3Cl)o2)cc1	93.7%
Cc1ccc(Cc2cnc(NC(=O)/C=C/c3ccc(C)o3)s2)cc1	-0.221% (active)
CSc1nc2c(c(=O)[nH]1)N=C1c3ccccc3C(=O)C1C(c1ccc(F)cc1)N2 (stereo unspecified)	21.7%
CCN(CC)c1ccc(C(=N)c2ccc(N(C)C)cc2)cc1	5.37% (active)
O=S(=O)(NCCCNc1nccc(-c2c(-c3cccc(O)c3)nc3occn23)n1)c1ccc(Br)cc1	96.3%
CCc1ccc(NC(=O)N[C@@H](Cc2cc(F)cc(F)c2)C(=O)N[C@@H]2C(=O)N3CCC[C@H]3C(=O)N3CCO[C@H](C)[C@H]3C(=O)N[C@@H](CO)C(=O)N3C[C@H](C)C[C@H]3C(=O)O[C@H]2C)c(F)c1	-7.66% (active)
O=C(c1c[nH]c(=O)c(-c2ccccc2)c1)c1ccccc1O	80.8%
O=C1NC(=S)NC(=O)C1=Cc1cn(Cc2cn(Cc3cccc4ccccc34)nn2)c2ccccc12	94.9%
CNCCOc1nc2c3cnccc3cc(-c3cc(OC)c(OC)c(OC)c3)c2c2ccncc12	-43.2% (active)
c1ccc(Cc2cccc[n+]2C(c2ccccc2)c2ccccc2)cc1	-6.43% (active)
Cc1cc(Nc2ccc3c(c2)OCO3)c2cc3c(cc2n1)OCO3	26.5%
CN(C)Cc1ccc(C(=O)Nc2ccc3ncnc(Nc4ccc(Oc5cccc(F)c5)c(Cl)c4)c3c2)cc1	-63% (active)
CCCCC(=O)c1ccco1	95.1%
C#CCNc1nc(NCCNC(=O)CCl)nc(N(C)CCCCc2ccccc2)n1	86%
O=c1c2cc(F)ccc2sc2c(NCCCNCCO)nc3ccc(Cl)cc3c12	68.2%
Cn1c(=O)c(S(=O)(=O)c2ccccc2)cc2ccc3c(cnn3-c3ccc(Cl)cc3)c21	72.3%
Cc1nc2sc(C(=O)Nc3ccccn3)c(N)c2cc1C(C)O (stereo unspecified)	38.4%
COc1ccc(-c2nc3sccn3c2/C=C/C(=O)c2cc(OC)c(OC)c(OC)c2)cc1OC	-13.4% (active)
CC(C)C1C2=C(NCCN1C(=O)c1ccncc1)C(C)(C)N(Cc1ccccc1)C2=O (stereo unspecified)	110%
Cc1cc[c-]cc1.Fc1c[c-]c(-c2ccccn2)c(F)c1.[Pt+2].c1ccc(P(C[PH+](c2ccccc2)c2ccccc2)c2ccccc2)cc1	-2.46% (active)
Cn1c(SC(C(=O)Nc2ccc(F)cc2)c2ccccc2)nc2ccccc2c1=O (stereo unspecified)	99.6%
